Screening data: PubChem, National Center for Advancing Translational Sciences (NCATS)
DT40 TDP1 CPT – qHTS for Inhibitors of human tyrosyl-DNA phosphodiesterase 1 (TDP1): qHTS in cells in presence of CPT. chicken DT40 Tdp1-/-;hTDP1 cells + 20 nM CPT, ATP luminescence, 48 h. Potency, µM (titrated, usually from 46.2 µM), without a hit: at the top dose activity change, negative = growth inhibition, usual class: inhibitors. 420,000 compounds, 12% hits; also: potency is read from the fitted curve at half-maximal effect; nearly all actives have a fitted effect of over 55% in size
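Chicken DT40 Tdp1-/- cells stably complemented with human TDP1 were seeded at 400 cells/well in medium containing 20 nM camptothecin, exposed to pin-transferred compounds, and grown at 37 °C for at least 48 hr. Viability was read as ATP luminescence.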
HT1080NT lethal – qHTS for induction of synthetic lethality in tumor cells producing 2HG: qHTS for the HT-1080-NT fibrosarcoma cell line; HT-1080-NT fibrosarcoma viability, CellTiter-Glo ATP luminescence, 48 h; Potency, µM (highest dose often 46.1 µM), without a hit: top-dose activity, negative = less viability, hits mostly cytotoxic; 360,000 compounds, 1.6% hits;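 also: NT is the 2HG producing partner of a matched IDH1 knockdown line; potency is read from the fitted curve at half-maximal effect; 0% = DMSO-treated cells and -100% = media-only wells without cells; nearly all actives have a fitted effect of over 55% in size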
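Fibrosarcoma NT cells, 750 per well in 5% FBS RPMI, were exposed to compound for 48 hours. Viability: CellTiter-Glo luminescence.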
HT1080 IDH1KD tx – qHTS for induction of synthetic lethality in tumor cells producing 2HG: qHTS for the HT-1080-IDH1KD cell line; 360,000 compounds, 2% hits; HT-1080 IDH1 knockdown viability, ATP luminescence, 48 h; Potency, µM (series often up to 46.1 µM), for the others: top-dose activity, negative = toxicity, actives largely listed as cytotoxic; AID 686971, 2013;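 also: potency is read from the fitted curve at half-maximal effect; 0% = DMSO wells and -100% = cell-free medium wells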
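Assay cells: HT-1080 with IDH1 knockdown, 750 per well, RPMI/5% FBS. Exposure: 48 h at 37 °C following 2 h pre-incubation. Read: CellTiter-Glo luminescence; fitted concentration-response, curve class assigned.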
TDP1 cell noCPT – qHTS for Inhibitors of human tyrosyl-DNA phosphodiesterase 1 (TDP1): qHTS in cells in absence of CPT | DT40 Tdp1-/- hTDP1 cells, no CPT, ATP luminescence, 48 h | Potency, µM (highest dose often 46.2 µM), without a hit: at the top dose activity change, negative = growth inhibition, hits mostly inhibitors | 420,000 compounds, 15% hits; also: potency is read from the fitted curve at half-maximal effect; nearly all actives have a fitted effect of over 55% in size
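Camptothecin absent (DMSO only). Human TDP1-complemented DT40 knockout cells, 400 cells/well, 37 °C for minimum 48 hr; ATP measured via CellTiter-Glo, 30 min dark incubation, luminescence.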
IL1B secr inh – qHTS for Inhibitors of Inflammasome Signaling: IL-1-beta AlphaLISA Primary Screen; THP-1 LPS/ATP IL-1B secretion, AlphaLISA, 16 h; stronger effect = lower value; activity change, % at 57.5 µM; 360,000 compounds, 4.7% hits; in the data active = activity change below about -50%; inconclusive = mostly about -30% to -49%
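Secreted IL-1B measured by AlphaLISA bead assay after 16 h compound exposure of THP-1 cells; compounds (final up to 57.5 uM) added 1 h before LPS (250 ng/mL) and ATP (1.25 mM) stimulation; lower signal means less secretion.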
* hit, by the source's call; ? = inconclusive; . = not tested or not shown; [ ] = dose if it differs, or a comment. Only some compounds are listed: those with a hit (about 19% of all), similar ones and a draw of the others. Unless noted, calls follow the shape of the dose curve; as a rule, active = well fitted curve in the direction sought with a large enough effect; inconclusive = small, poorly fitted or top-dose-only effect, or another doubt; inactive = no such curve, though single readings can be large; an effect the other way counts as inactive or inconclusive. Unless noted, % is scaled to controls: 0 for no effect and ±100 for the full control effect.

SMILES | DT40 TDP1 CPT | HT1080NT lethal | HT1080 IDH1KD tx | TDP1 cell noCPT | IL1B secr inh
Cc1ccc(S(=O)(=O)N/N=C/c2ccc(OCC(=O)NC(C)C)cc2)cc1 | -14% | -1% | -4% | -17% | 7
CCOC(=O)c1nnc(-c2ccccc2)nc1Oc1ccc(Cl)cc1 | 21µM* | ? | ? | 16µM* | -71*
O=C1c2ccccc2C(Nc2ccccc2)N1c1ccc(Cl)cn1 (centres undefined) | ? | -6% | 6% | ? | 30
CCc1ccc(NC(=O)CSc2nccn2-c2cccc(C)c2C)cc1 | 23µM* | . | . | 21µM* | .
COc1ccc(-c2cnnc(N/N=C/c3c(C)nn(-c4ccccc4)c3Cl)n2)cc1 | 3.7µM* | 10% | ? | 5.2µM* | -3
COc1ccc(CN2CCNC(=O)C2CC(=O)NCCCn2cccn2)c(OC)c1 (centres undefined) | 1% | 12% | 15% | -2% | 1
COc1ccc(C(=O)N2CCC(c3nc4ccccc4s3)CC2)cc1Cl | 26µM* | . | . | 10µM* | .
CN(C)CCn1nnc2c(=O)oc3ccccc3c21 | -1% | 15% | 6% | -15% | 2
O=c1c2ccsc2ncn1Cc1ccc(Cl)cc1 | ? | -12% | -7% | 18µM* | -2
Cc1ccc2sc(N3CCN(C(=O)C4=COCCO4)CC3)nc2c1C | -28% | -1% | -1% | ? | ?
COc1cccc(-c2cnc3c(NC=O)cc(-c4ccc(N5CCN(C)CC5)cc4)cn23)c1 | 16µM* | ? | ? | ? | 75
O=C/C=C/c1c(-c2ccccc2)cc2oc3ccccc3cc1-2 | ? | -29% | 21µM* | 18µM* | -99*
COc1cc(F)cc(-c2ccc3c(c2)c(C#Cc2ccsc2)c(-c2cc(OC)cc(OC)c2)n3C)c1 | ? | 8% | 0% | 15µM* | -11
Cc1cc(S(=O)(=O)N2CCCCCC2)c(Cl)cc1Cl | -21% | -3% | -9% | ? | 5
CCOC(=O)N(C)c1c(CC)nc2c(OCc3ccc(Cl)cc3Cl)cccn12 | ? | ? | ? | 23µM* | 0
O=C(NCc1ccco1)C(c1ccncc1)N(C(=O)Cc1cccs1)c1ccccc1 (centres undefined) | -17% | 10% | 9% | -17% | -15
O=C(NP(=O)(N1CCCC1)N1CCCC1)C1=C(N2CCOCC2)/C(=C/c2cccc([N+](=O)[O-])c2)CC1 | 3% | 18% | -6% | 4% | 0
OC[C@@H]1CN(Cc2ccc(Cl)cc2)C[C@H](n2cnc3c(N4CCN(c5ccccc5)CC4)ncnc32)O1 | ? | 18µM* | 16µM* | 18µM* | -18
CCOc1ccc(NC(=O)N2CCN(c3nc4ccccc4s3)CC2)cc1 | -28% | 5% | 4% | ? | -5
CCN(Cc1ccccc1)C(=O)c1oc2ccc(S(=O)(=O)N3CCOCC3)cc2c1C | ? | -18% | -17% | -26% | -53*
Cc1cc(C)c(NC(=O)CN(C)C(=O)CCC(=O)c2ccc(C)s2)c(C)c1 | -24% | -3% | -2% | -9% | -3
O=C(Nc1ccccc1)c1ccc(NC(=O)C2CC2)cc1 | -25% | -9% | ? | 14% | ?
Cc1ccc(C)c(OCCC(=O)N2CCN(S(=O)(=O)c3cc(C)ccc3C)CC2)c1 | ? | -4% | -1% | ? | -4
COC(=O)C1=C(C)N(Cc2ccccc2)C(=S)N[C@H]1c1cccc(C(F)(F)F)c1 | ? | -22% | ? | ? | ?
Cn1cccc1-c1cc(C(=O)N/N=C/c2cc(Br)ccc2O)[nH]n1 | 5.8µM* | ? | ? | 4.1µM* | 111
SMILES | DT40 TDP1 CPT | HT1080NT lethal | HT1080 IDH1KD tx | TDP1 cell noCPT | IL1B secr inh
COCCNc1nc2c(S(=O)(=O)c3ccccc3)nnn2c2ccc(Cl)cc12 | -23% | . | . | ? | .
O=C(CCc1nc2ccccc2s1)NC1CCOC1=O (centres undefined) | -4% | 0% | 7% | -4% | 0
CC(C)SC1=NC(C)(C)C=C(/C=C/c2c(Cl)cccc2Cl)N1 | ? | ? | 21µM* | ? | -82*
CCOc1ccc(Oc2ccccc2NC(=O)CCc2nc3ccccc3c(=O)[nH]2)cc1 | 23µM* | -4% | -19% | 21µM* | 82
CCC(=O)N1CCc2cc(S(=O)(=O)NCCc3ccc(S(N)(=O)=O)cc3)ccc21 | -23% | 2% | -2% | 0% | -5
CCOc1ccc(OCCNC2CCCC2)cc1 | -16% | -2% | -5% | -3% | 0
Cc1cccc(NNC(=S)Nc2c(C)cccc2C)c1 | ? | ? | ? | ? | -102*
O=C(Nc1ccc(S(=O)(=O)N2CCOCC2)cc1)c1ccc([N+](=O)[O-])o1 | 1µM* | 18µM* | 8.2µM* | 2.6µM* | -100*
CCCCCCn1c(=O)n2n(c1=O)C[C@]1(OC(=O)NCc3ccco3)CN(S(=O)(=O)c3ccc(C)cc3)C[C@]1(O)C2 | ? | -1% | 1% | 26µM* | -1
Cc1cc2cc(C=C(C#N)C#N)c(Cl)nc2cc1C | 7.3µM* | -21% | ? | 7.3µM* | -100*
O=C(Nc1c(C(=O)Nc2cccc(C(F)(F)F)c2)oc2ccccc12)c1cc(=O)c2ccccc2o1 | 4.1µM* | . | . | ? | .
Cc1nc2c([nH]1)c(=O)n(C)c(=O)n2Cc1ccco1 | -3% | . | . | -4% | .
COc1ccc(Br)cc1CNC(=O)c1ccc2nc(C(C)C)oc2c1 | 0% | . | . | -22% | .
CC(=O)C1CCC2C3CCC4CC(=O)CCC4(C)C3C=CC12C (centres undefined) | -16% | -14% | -3% | 15µM* | 11
O=C(c1ccccc1)c1cnc(Nc2ccccc2Cl)s1 | -22% | -3% | -15% | -8% | -58*
CC1=CC(C)(C)N2C(=O)C3(SCC(=O)N3c3ccc(F)cc3)c3cc(C)cc1c32 (centres undefined) | 29µM* | -16% | -4% | 10µM* | -16
Clc1ccc(/C=N/NC(=Nc2ccccc2)c2ccccn2)c(Cl)c1 | ? | 9% | -4% | 29µM* | -7
Cc1cccc(NC(=O)c2cccc(Cn3cc(Br)c([N+](=O)[O-])n3)c2)c1C | ? | -27% | -11% | 21µM* | ?
CCOC(=O)N1CCC2(CC1)C(C#N)=C(N)Oc1c2sc2nc(C)cc(C)c12 | ? | ? | ? | 16µM* | -14
Cc1cc(NC(=O)c2ccc(Cn3nc(C)c(Br)c3C)o2)no1 | ? | -22% | -8% | ? | -18
CC(C)(C)n1nc2c(c1NC(=O)c1cc3ccccc3o1)CS(=O)(=O)C2 | 1% | 6% | 6% | -13% | -5
CCN1C(=O)c2ccccc2C1Nc1ccc(OCCN2CCCCC2)cc1 (centres undefined) | -7% | . | . | -29% | .
CCOC(=O)Nc1ccc2c3c(cccc13)-c1ccccc1-2 | 18µM* | ? | ? | 21µM* | 25
